Compounds with a hit are over-represented: about 32% of the library has one in this group of screens.
CYP2C19 act: increases human CYP2C19 enzyme activity; P33261; recombinant CYP2C19, luciferin-H EGE luminescence; active compounds read high; 0 = fully inhibited enzyme, 1 = untreated enzyme; 96,000 tested, under 10 active; activation factor at 5 µM;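 active means activation factor of at least 2 at 5 µM in the primary screen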;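 further: 0 = wells with 2.5 mM tranylcypromine and 1 = vehicle-only wells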
PostGolgi yeast: growth inhibition of a yeast mutant, post-Golgi transport screen. post-Golgi transport phenotypic cell assay. inhibition, % at 10 µM. 0.9% of 98,000 active;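 further: yeast cells grown in 1536-well plates; yeast grown about 18 h at 30C before absorbance read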
CYP2C9 inhib: inhibitors of human CYP2C9; P11712; CYP2C9 Supersomes, luciferin-H conversion, luminescence; inhibition, % at 5 µM; 20% of 96,000 active;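 active means blocking of liver enzyme CYP2C9 beyond about 50% at 5 µM, limit read from the data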
Target sequence (P11712 whole entry, looked up): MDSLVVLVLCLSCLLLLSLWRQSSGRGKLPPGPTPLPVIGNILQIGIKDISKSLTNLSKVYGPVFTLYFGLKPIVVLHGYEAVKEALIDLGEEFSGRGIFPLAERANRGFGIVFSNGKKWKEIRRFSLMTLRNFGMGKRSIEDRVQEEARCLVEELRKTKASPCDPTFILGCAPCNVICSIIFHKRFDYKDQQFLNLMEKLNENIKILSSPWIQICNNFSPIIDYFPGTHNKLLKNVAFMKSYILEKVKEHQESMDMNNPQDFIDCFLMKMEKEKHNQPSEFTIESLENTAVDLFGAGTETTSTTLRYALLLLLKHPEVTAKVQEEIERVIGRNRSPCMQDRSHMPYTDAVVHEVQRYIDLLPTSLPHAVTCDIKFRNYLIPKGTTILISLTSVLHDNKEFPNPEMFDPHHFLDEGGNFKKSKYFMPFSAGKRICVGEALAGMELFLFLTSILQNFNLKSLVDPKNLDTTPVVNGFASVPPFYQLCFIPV
CYP2C9 act: activators of human CYP2C9; P11712; recombinant CYP2C9, luciferin-H conversion, luminescence; active compounds read high; factor 1 = untreated enzyme, 0 = blocked; activation factor at 5 µM; 1.4% of 96,000 active; AID 1024;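 active means activation factor of 2 or more for CYP2C9 at a 5 µM dose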;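 further: 0 = sulfaphenazole-blocked wells and 1 = vehicle-only wells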
CYP2C19 inhib: blocks human cytochrome P450 2C19; CYP2C19 Supersomes, luciferin-H EGE luminescence, 30 min; 21% of 96,000 active; inhibition, % at 5 µM; P33261;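 active means CYP2C19 inhibition above a set limit at 5 µM in the primary screen, cut at about 50% in these data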;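 further: plate controls were negative control wells for no effect and 2.5 mM tranylcypromine positive control for full effect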
PostGolgi ctrl: inhibits growth of the yeast control strain; efflux-deficient yeast background strain, growth absorbance A615, 16 h; 5% of 98,000 active; inhibition, % at 10 µM
An asterisk follows results filed as active; x = no result given. Unless noted, no stated cut-off is given here; in the data, active means inhibition above about 30%; inactive means the rest.

SMILES | CYP2C19 act | PostGolgi yeast | CYP2C9 inhib | CYP2C9 act | CYP2C19 inhib | PostGolgi ctrl
Cn1c(=O)oc2cc(S(=O)(=O)N3CCCC(C(=O)Nc4ccccn4)C3)ccc21 (centres undefined) | 1 | -4 | -3 | 1 | 1 | 29
Fc1cccc(C[n+]2csc3ccccc32)c1 | 0.6 | 20 | 62* | 0.4 | 37 | 6
COc1ccccc1N1CCN(C(=O)c2ccc(S(=O)(=O)N3CCCCCC3)cc2)CC1 | 0.5 | -1 | 71* | 0.3 | 52* | 3
N#C/C(=C\c1ccc[nH]1)S(=O)(=O)c1ccccc1 | 0.5 | 3 | -446 | 5.5* | 47 | 19
COc1cc(C2CC(=O)c3c([nH]c(C(=O)OCCOC(C)C)c3C)C2)cc(OC)c1OC (centres undefined) | 0.7 | -1 | 79* | 0.2 | 34 | 16
COc1ccc(C(=O)N(C(C)C)C(C)C)c(OC)c1 | 1 | -4 | 10 | 0.9 | 4 | 2
O=C(Nc1ccccc1C(=O)N1CCN(c2ccccc2)CC1)c1ccco1 | 0.4 | -4 | 57* | 0.4 | 62* | 5
Cc1nnsc1SCCNC(=O)c1ccc(F)cc1 | 0.2 | 5 | 22 | 0.8 | 80* | 23
Cc1cc(C(=O)OCn2nnc3ccccc3c2=O)c(C)n1-c1ccccc1 | 0.2 | 25 | 84* | 0.2 | 78* | 30
O=C(COC(=O)c1cc([N+](=O)[O-])ccc1NCc1ccccc1)NC1CCCc2ccccc21 (centres undefined) | 0.8 | 4 | 69* | 0.3 | 20 | 8
CN(C)c1ccc(/C=C(\C#N)C(=O)Nc2nc3c(s2)CCN(Cc2ccccc2)C3)cc1 | 0.5 | x | 20 | 0.8 | 46 | 4
COc1cccc(C(=O)NCc2cccnc2)c1 | 0.8 | 0 | -19 | 1.2 | 21 | -2
COc1ccc(OC)c(NC2c3ncccc3C(=O)N2Cc2ccco2)c1 (centres undefined) | 0.7 | 9 | 27 | 0.7 | 29 | 11
CC(=O)c1cc2c(cc1NS(=O)(=O)c1ccccc1)OCO2 | 0.1 | 8 | -177 | 2.8* | 88* | 18
FC(F)(F)c1nc(Oc2ccccc2)c2ccccc2n1 | 0.6 | 5 | 33 | 0.7 | 38 | 6
CCn1c(CSc2nc(C)cc(C)n2)nnc1SCC(=O)Nc1cccc2ccccc12 | 0.9 | 4 | -39 | 1.4 | 5 | 9
O=C(CSc1nnnn1Cc1ccccc1)c1ccccc1 | 0.3 | 24 | 15 | 0.9 | 74* | 1
Cc1cccc(S(=O)(=O)Nc2cccc3c2C(=O)c2ccccc2-3)c1 | 1 | 1 | 59* | 0.4 | -1 | 23
c1ccc2c(c1)nnn2Cc1nnc2sc(-c3ccncc3)nn12 | 0.2 | -5 | 57* | 0.4 | 78* | 2
Cc1ccc(NS(=O)(=O)c2ccc(NC(=O)c3cccs3)cc2)cc1 | 0.7 | -1 | 51* | 0.5 | 32 | -8
CCOC(=O)NCc1ccc(S(=O)(=O)Nc2c(C)cccc2C)cc1 | 0.3 | 18 | 29 | 0.7 | 75* | 9
CC(C)c1ccc(N(C(=O)C(F)(F)F)C(C(=O)NC2CCCCC2)c2ccncc2)cc1 (centres undefined) | 0.8 | -8 | 18 | 0.8 | 23 | -10
CCn1nc(NC(=O)c2ccncc2)c2cc3ccccc3nc21 | 0.3 | -2 | 67* | 0.3 | 70* | 9
CC(=O)Nc1ccc(S(=O)(=O)NNC(=O)COc2ccc(C(C)(C)C)cc2)cc1 | 0.9 | -3 | -9 | 1.1 | 12 | 6
COc1cccc(CNC(=O)C2CCCN(S(=O)(=O)c3cnc[nH]3)C2)c1 (centres undefined) | 0.1 | -12 | 77* | 0.2 | 92* | 5
SMILES | CYP2C19 act | PostGolgi yeast | CYP2C9 inhib | CYP2C9 act | CYP2C19 inhib | PostGolgi ctrl
COc1ccnc(Oc2ccc3ccccc3c2)c1C#N | 0.5 | -6 | -1 | 1 | 47 | 7
Cn1c2c(c(=O)n(C)c1=O)C(NS(=O)(=O)c1ccc(Cl)cc1)(C(F)(F)F)C(=O)N2 (centres undefined) | 1 | 8 | 20 | 0.8 | -2 | 4
CC(C)Cc1nnc(NS(=O)(=O)Cc2ccccc2)s1 | 1 | 16 | 63* | 0.4 | 4 | 5
Cc1ccc(C)c(C(=O)CN2C3=NCCCN3c3ccccc32)c1 | 1 | 4 | -15 | 1.2 | -5 | 10
COc1ccc(C2=NOC(C(=O)NCc3cccs3)C2)cc1OC (centres undefined) | 0.9 | 6 | 2 | 1 | 12 | -10
O=C(NCc1cccs1)C(Cc1ccccc1)NS(=O)(=O)c1cccs1 (centres undefined) | x | 13 | x | x | x | 4
CCOC(=O)C1CCCN(C(=O)c2cc(Nc3ccc(OC)cc3OC)nc3ccccc23)C1 (centres undefined) | 0.4 | 2 | 98* | 0 | 64* | -2

High-throughput results as filed in PubChem.
